# High-throughput results deposited in PubChem BioAssay by Broad Institute.
# The list is not random: actives were taken first. Their share in the collection is about 4%.
# Statin myotox sup – suppression of simvastatin myotoxicity; 330,000 compounds, 0.78% hits; C2C12 myotubes + simvastatin, ATP luminescence, 48 h; scaled: DMSO 0, geranylgeraniol control 100; rescue of ATP level, % at 7.49 µM; AID 602340;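 active means mean ATP rescue above about 67%, or every replicate alone reaching that limit, limit read from the data, passing the limit was not always enough; inconclusive means no clear call, values can overlap the other calls; inactive means mean under the limit and some replicate under it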;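 further: myotubes were challenged with 10 µM simvastatin during compound exposure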
# TRPM1 prom inh – MITF TRPM1 promoter inhibition in SK-MEL-5 cells | SK-MEL-5 TRPM1 promoter luciferase, 24 h | inhibition, % at 12.5 µM | 330,000 compounds, 0.83% hits | AID 488899;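 active means mean inhibition across replicates of 60% or more, whatever share of single replicates reaches that level; inconclusive means some that reach 60%, reason not given; inactive means mean inhibition across replicates below 60%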
# esBAF inh – inhibitors of esBAF chromatin remodeling in mouse ES cells. 350,000 compounds, 2% hits. Bmi1-luciferase knock-in reporter, 24 h; 100% = twice the neutral-well signal. reporter increase, % at 12.5 µM; in the data active means activation above about 40%; inconclusive means no clear call, values can overlap the other calls;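 further: 0% = median of the plate's neutral control wells and 100% = double that signal; a rise in the Bmi1 reporter signal indicates esBAF inhibition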
# MITF TRPM1 HTS – increases MITF-driven TRPM1 promoter luciferase signal. SK-MEL-5 TRPM1-promoter luciferase, 24 h; % of positive control, neutral wells = 0. activation, % at 12.5 µM. 300,000 compounds, 0.75% hits;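 active means mean activation of at least 80% with every replicate also reaching 80%; inconclusive means mean reaches 80% but some replicate falls short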;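 further: 0% = neutral control wells and 100% = parthenolide positive control wells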
# LMP1 NFkB inh – inhibitors of Epstein-Barr LMP1-induced NF-kappaB reporter. inhibition, % at 12.5 µM. 350,000 compounds, 0.69% hits. LMP1-induced NF-kappaB luciferase reporter cells, luminescence. AID 504558; in the data active means inhibition above about 41%; inconclusive means no clear call, values can overlap the other calls;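 further: 0% = neutral control wells and 100% = reference inhibitor control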
# Wnt act – Wnt/beta-catenin pathway activation; Wnt/beta-catenin reporter cell assay, activator, plate reader; activation, % at 9.35 µM; 300,000 compounds, 1.2% hits; in the data active means activation above about 30%, passing the limit was not always enough; inconclusive means no clear call, values can overlap the other calls;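 further: 0% = neutral control wells and 100% = positive control wells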
# Active calls of the source: *; u = inconclusive; x = no result given; ! = not confirmed by another sample.
SMILES,Statin myotox sup,TRPM1 prom inh,esBAF inh,MITF TRPM1 HTS,LMP1 NFkB inh,Wnt act
O=C(Nc1ccccc1SC(=O)c1ccccc1)c1ccccc1,15,x,17,x,-34,-3
O=C(c1cccc(COc2ccc(Cl)cc2Cl)c1)N1CCN(c2ccccn2)CC1,34,-29,27,30,5,x
CC(=O)O[C@]1(C(C)=O)CC[C@H]2[C@@H]3C=C(C)C4=CC(=O)CC[C@@H]4[C@H]3CC[C@@]21C,1,4,4,-3,52*,-4
CC1CCCN(C(=O)CSc2nc3ccccc3o2)C1 (stereo unspecified),-4,-52,29,x,-1,u
COc1ccc(-c2cnc3c(c2)C(=O)N([C@H](C)CO)C[C@H](C)[C@H](CN(C)S(=O)(=O)c2ccc(F)cc2)O3)cc1,102*,x,17,x,x,x
CC(=O)Oc1ccc(-c2csc(Nc3cccnc3)n2)cc1,-12,-43,37,x,0,x
CCN(CC)C(=O)c1cc(-c2ccc(Br)cc2)on1,-4,-87,75*,u,-33,x
Oc1ccc(CN2CCc3ccccc3C2)c2cccnc12,-10,71*,-48,-68,82*,x
COc1cc(OC)cc(-c2noc(-c3csc([C@H]4C[C@H](O)[C@@H](CO)O4)n3)n2)c1,0,x,71*,x,x,39*
C=CCN1CCN(C(c2ccccc2)c2nnnn2CCC(C)C)CC1 (stereo unspecified),71*,3,0,-4,2,x
O=C(Oc1ccccc1)c1cc(O)c(O)c(O)c1,-6,x,-1,x,x,x
Clc1cc(Cl)cc(Nc2ncnc(-n3cccc3)n2)c1,x,-7,x,x,2,1
CCSc1nnc(-c2cccc(S(=O)(=O)N(CC)CC)c2)n1Cc1ccccc1,x,-1,x,2,-6,x
COc1ccccc1-c1nnc(NC(=O)CSc2nncn2C)s1,x,-4,x,9,3,54*
CN(CC(=O)Nc1ccc(N2CCOCC2)cc1)CC(=O)Nc1ccccc1C#N,95*,-2,1,0,-7,-5
COc1ccc(/C=C2\CCC(C3CCCC3)C2=O)cc1 (stereo unspecified),-5,-91,56*,98*,-32,-1
Oc1ccc(COCc2ccccc2)c2cccnc12,-21,23,60*,-25,11,1
c1ccc(-c2cn3nc4c(nc3n2)CCCC4)cc1,x,73*,x,-73,64*,x
NC(=O)c1cc2ccccc2o/c1=N/NC(=O)c1ccccc1,0,-26,40,26,0,1
COc1ccccc1-c1cc2ccccc2[nH]1,-1,-66,74*,73,-23,x
Cc1ccc(S(=O)(=O)N(C)C[C@H]2OCCCC[C@H](C)Oc3ccc(NC(=O)Nc4ccc(F)cc4)cc3C(=O)N([C@@H](C)CO)C[C@@H]2C)cc1,x,x,-3,x,x,x
CCC(C)C(=O)N1CCCC(c2nc(-c3cccs3)no2)C1 (stereo unspecified),2,-91,53*,u,-21,u
C=CCn1c(=NC(=O)c2cccs2)sc2cccc(OC)c21,7,4,2,-2,-5,1
COc1cc(C)ccc1OCC(=O)NC1CCCCCC1,-15,-83,69*,u,-15,-1
O=C1CN(C(=O)COC(=O)[C@@H]2CC(O)CN2S(=O)(=O)c2ccc(Cl)cc2)c2ccccc2N1 (stereo partly specified),8,-11,0,13,4,-2
SMILES,Statin myotox sup,TRPM1 prom inh,esBAF inh,MITF TRPM1 HTS,LMP1 NFkB inh,Wnt act
Cn1cccc1C(=O)Nc1ccc(N2CCOCC2)cc1,-7,-29,-22,33,5,38*
COC(=O)c1ccc(-c2ccc([C@H]3[C@H]4C=CC[C@@H](C)[C@@H]4C(=O)N3Cc3ccccc3)c(F)c2)cc1,-24,x,59*,x,16,-12
Cc1ccc(Nc2nc(C(=O)N3CCC(C(=O)NC(C)C)CC3)cs2)cc1,x,-6,x,10,4,58*
Cc1[nH]c2ccccc2c(=O)c1CN(C)Cc1ccccc1,x,-32,57*,37,-1,2
O=c1cc(CN2CCN(CCO)CC2)c2cc3c(cc2o1)CCC3,7,3,-1,-7,-4,-5
O=C1C(C=NCCCN2CCOCC2)=C(O)c2ccccc21,124*,4,10,2,-3,x
CCc1cc(Cl)c(OC)c(C(=O)NC[C@@H]2CCCN2CC)c1O,-3,-15,-10,11,71*!,-6
Cc1onc(-c2ccccc2)c1C(=O)Nc1cc(C(F)(F)F)ccc1N1CCOCC1,x,21,x,-21,69*,-25
Clc1ccccc1Cn1nnc(-c2ccccc2)n1,x,-37,x,39,-15,4
Nc1cccc(C#Cc2ccc3c(=O)c4ccccc4oc3c2)c1,-25,-136,53*,132*,-16,-2
COc1ccccc1C=CC(=O)C=Cc1ccccc1OC,11,74*,38,-73,66*,19
CC[C@@]1(O)C(=O)OCc2c1cc1n(c2=O)Cc2cc3c(CN(C)C)c(O)ccc3nc2-1,-4,79*,-46,-78,75*,5
Cc1cc2ncn(CCOc3ccccc3)c2cc1C,3,-51,83*,56,-26,x
C/C(=N\OC(=O)c1ccc(Br)cc1)c1ccccn1,x,2,x,-1,-3,-2
Cc1ccc(S(=O)(=O)N2CCCCC2)cc1NC(=O)CSCC(=O)O,x,3,x,-2,6,0
COc1ccc(S(=O)(=O)N2CCC(C(=O)NC3CC3)CC2)cc1,-2,-2,2,5,4,-2
O=C(Nc1ccc(N2CCCCC2)cc1)c1ccc([N+](=O)[O-])o1,61,52,16,-51,-95,-6
O=C(C[C@H]1C=C[C@H](NS(=O)(=O)c2ccccc2F)[C@H](CO)O1)NCCCN1CCOCC1,-15,x,-3,x,x,x
O=C1C(=C(c2ccccc2)N2CCOCC2)Cc2ccccc21,x,x,x,x,64*,-11
CNc1ccc2ncc(-c3cccc(C(=O)N(C)C)c3)n2n1,-2,x,-18,x,x,x
Cn1c(=O)c2c(nc(NCCCN3CCOCC3)n2Cc2ccc(Cl)cc2)n(C)c1=O,1,-4,-5,x,-1,x
COc1ccc(C(=O)NCCc2cn3ccc(C)cc3n2)cc1,2,-2,-1,3,-3,11
CCCc1nc2c3ccccc3ccn2c1Cc1cccc(F)c1,2,x,46*,x,x,14
COc1cc(-c2nnc(COC(=O)c3cccn3C)o2)cc(OC)c1OC,x,-11,x,16,4,-2
CCc1ccc(/C=C2\CN(CC)Cc3c2nc2ccccc2c3C(=O)O)cc1,-9,6,-3,-2,-7,-5
COCCCNS(=O)(=O)c1ccc2c3c(cccc13)C(=O)S2,-5,-3,1,5,0,x
